Data published in PubChem BioAssay AID489018 (Southern Research Specialized Biocontainment Screening …, 2010).
The whole screen tested about 2,300 compounds, of which about 350 (15%) were called active. The list is a sample of the results. Potency and affinity values are given separately. Unmarked numbers belong to inactive results. The rule behind the calls is not given here.

Experiment: HepG2 cell cytotoxicity, dose response, cytotoxicity control for non-replicating M. tuberculosis project (AID 489018);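 note: HepG2 human liver cells; 100% = vehicle-treated cells and 0% = background signal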
Settings: series mostly up to 20 µM; viability: at the top concentration

Structure (SMILES) | viability
O=C(COc1ccc(-c2ccccc2)cc1)Nc1cccnc1 | 100%
O=C(COc1ccc(Nc2ccccc2)cc1)OCC(=O)N1CCCCC1 | 102%
O=C(Nc1nccs1)c1sc2ccccc2c1Cl | 80.8%
CCn1nnc(NC(=O)c2sc3ccccc3c2Cl)n1 | 92.3%
CCCc1ccc(OCc2ccc(C(=O)N/N=C/c3cccnc3)o2)cc1 | 85.4%
O=C(Nc1ccc(Cl)c(Cl)c1)O/N=C/c1ccncc1 | 105%
O=C(COc1ccccc1)NNc1nc2ccccc2s1 | 105%
CC(C)(C)/C(O)=C/c1nc2ccccc2oc1=O | 100%
O=C(N/N=C/c1cc([N+](=O)[O-])ccc1O)C1CCCCC1 | 75.8%
Cc1ccc(-c2ccc(/C=N/NC(=O)CN3CCCC3)o2)cc1Cl | 117% [at 5 µM]
Nc1ccc2nc3c(c(Cl)c2c1)CCCC3 | 86%
Oc1ccccc1/C=N/Nc1nc2ccccc2o1 | 71.9% [at 5 µM]
CCOC(=O)c1cnc(Nc2nc3ccccc3o2)nc1CSC(=S)N1CCCCC1 | 99.8% [at 5 µM]
O=C(OCCCOC(=O)c1ccc([N+](=O)[O-])o1)c1ccc([N+](=O)[O-])o1 | 95.3%
O=C1Nc2cc(C(=O)NCCCN3CCOCC3)ccc2S/C1=C/c1cccc(Cl)c1 | 74.6%
CN1C(=O)/C(=C/c2cccc(Cl)c2)Sc2ccc(C(=O)N3CCCC3)cc21 | 80.6%

Structure (SMILES) | viability
Cc1ccc2oc(=O)c3cc(C(=O)NCCCN4CCCCCC4)sc3c2c1 | 97.4%
COc1cccc(/C=C2\SC(=S)N(CCC(=O)N3CCCCC3)C2=O)c1 | 71.2%
Cc1ccc(/C=N/NC(=O)C2COc3ccccc3O2)s1 (configuration not stated) | 77.9%
Cc1ccnc(NC(=O)c2cc3ccccc3o2)c1 | 78.3%
CC(C)(C)C(=O)/C=C/Nc1ccccc1O | 98.5%
O=C(OCC(=O)N1CCN(c2ccccc2)CC1)c1ccc(Cl)cc1[N+](=O)[O-] | 93.7%
COc1cc(NCCC(=O)c2cccs2)c(OC)cc1Cl | 95.9%
COC(=O)C1=C(N)OC2=C(C(=O)CC(C)(C)C2)C1c1cccnc1 (configuration not stated) | 106%
CCOC(=O)CNC(=O)CNC(=O)c1nn(-c2ccc(OC)c(Cl)c2)c(=O)c2ccccc12 | 93.9%
Cc1cc(Cl)cc(C)c1OCCCCn1ccnc1 | 91.2%
Cc1cccnc1NC(=O)c1c(O)c2ccccc2n(C)c1=O | 93.5% [at 5 µM]
C=CCn1c(=O)c(C(=O)Nc2cccnc2)c(O)c2ccccc21 | 92.8% [at 5 µM]
CCn1c(=O)c(C(=O)Nc2ncccc2C)c(O)c2ccccc21 | 75.3%
CCCCCCn1c(=O)c(C(=O)Nc2nnc(C)s2)c(O)c2ccccc21 | 99.1%
CCCCn1c(=O)c(C(=O)Nc2ncccc2C)c(O)c2ccccc21 | 71.7%
CCCCn1c(=O)c(C(=O)Nc2nnc(C(C)C)s2)c(O)c2ccccc21 | 106%
